Activity calls are given as the source filed them. How the source made its calls: active means hit-call score of the fitted dose curve at least 0.9, where 1 is the maximum; inactive means score below 0.9.
What was measured:
Conditions in all cases: mRNA level, 48 h; actives raise or lower the signal
Caspase-3 (Homo sapiens) = Caspase-3 (Homo sapiens) (UniProt P42574); experiment: LTEA_HepaRG_CASP3: Life Technologies and Expression Analysis (LTEA) Assay for cysteine-aspartic acid protease (CASP3) using HepaRG (AID 2283477)
Chain of Caspase-3 (Homo sapiens) (P42574 whole entry, looked up): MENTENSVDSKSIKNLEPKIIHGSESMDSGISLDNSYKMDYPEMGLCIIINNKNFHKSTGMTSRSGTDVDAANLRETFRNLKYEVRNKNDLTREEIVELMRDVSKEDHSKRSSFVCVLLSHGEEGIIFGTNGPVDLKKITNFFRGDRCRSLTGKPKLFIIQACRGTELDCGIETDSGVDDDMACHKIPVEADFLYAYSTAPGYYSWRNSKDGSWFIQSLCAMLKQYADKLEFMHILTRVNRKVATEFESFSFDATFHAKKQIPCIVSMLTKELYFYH
Summary of the method: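 Differentiated human HepaRG cells in serum-free induction medium were exposed 48 h to 8-point half-log concentrations from 100 uM (0.5% DMSO vehicle). CASP3 mRNA was measured by qRT-PCR, normalised to ACTB, GAPDH and POLR2A, with bidirectional fitting against DMSO.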

[1] = read-out: Cytochrome P450 (CYP24A1), CYP24A1 (gene 1591); experiment: LTEA_HepaRG_CYP24A1: Life Technologies and Expression Analysis (LTEA) Assay for Cytochrome P450 (CYP24A1) using HepaRG (AID 2283478)
Summary of the method: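 Differentiated HepaRG cells, pre-cultured 48 h, were exposed in duplicate for 48 h in serum-free induction medium to 8 half-log concentrations (top 100 uM, 0.5% DMSO). CYP24A1 mRNA was quantified by TaqMan qRT-PCR, normalized to ACTB/GAPDH/POLR2A, fitted bidirectionally versus DMSO.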

[2] = read-out: Cytochrome P450 (CYP1A2), CYP1A2 (gene 1544); experiment: LTEA_HepaRG_CYP1A2: Life Technologies and Expression Analysis (LTEA) Assay for Cytochrome P450 (CYP1A2) using HepaRG (AID 2283479)
Summary of the method: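 Differentiated human HepaRG cells in serum-free induction medium were exposed in duplicate for 48 h to 8-point half-log concentrations up to 100 uM in 0.5% DMSO. CYP1A2 mRNA measured by qRT-PCR, normalized to ACTB, GAPDH, POLR2A; bidirectional fit vs DMSO.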

[3] = read-out: Cytochrome P450 (CYP2B6), CYP2B6 (gene 1555); experiment: LTEA_HepaRG_CYP2B6: Life Technologies and Expression Analysis (LTEA) Assay for Cytochrome P450 (CYP2B6) using HepaRG (AID 2283481)
Summary of the method: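 Differentiated HepaRG cells, serum-free induction medium, exposed 48 h in duplicate to 8-point half-log concentrations from 100 uM in 0.5% DMSO. CYP2B6 mRNA by qRT-PCR, normalized to ACTB, GAPDH, POLR2A; bidirectional fit versus DMSO.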

[4] = read-out: Cytochrome P450 2C19 (Homo sapiens) (UniProt P33261); experiment: LTEA_HepaRG_CYP2C19: Life Technologies and Expression Analysis (LTEA) Assay for CYP2C19 using HepaRG (AID 2283482)
Summary of the method: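 Differentiated human HepaRG cells were exposed for 48 h in serum-free induction medium to 8 concentrations (top 100 uM, half-log steps, 0.5% DMSO). CYP2C19 mRNA was measured by qRT-PCR, normalized to ACTB/GAPDH/POLR2A, and fitted bidirectionally against DMSO.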

CYP2C8 (gene 1558) = experiment: LTEA_HepaRG_CYP2C8: Life Technologies and Expression Analysis (LTEA) Assay for CYP2C8 using HepaRG (AID 2283483)
Summary of the method: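 HepaRG (human liver line), 48 h chemical exposure, 8-pt half-log series from 100 uM, 0.5% DMSO vehicle. Readout: CYP2C8 transcript by qRT-PCR, housekeeping-normalized. Bidirectional fit vs DMSO baseline.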

CYP2C9 (gene 1559) = experiment: LTEA_HepaRG_CYP2C9: Life Technologies and Expression Analysis (LTEA) Assay for CYP2C9 using HepaRG (AID 2283484)
Summary of the method: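 HepaRG, 48 h dosing, 8-pt half-log series, top 100 uM, 0.5% DMSO vehicle. Read-out: CYP2C9 transcript by TaqMan qRT-PCR, housekeeping-normalized (ACTB/GAPDH/POLR2A). Gain or loss fitted vs DMSO baseline.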

CYP2E1 (gene 1571) = experiment: LTEA_HepaRG_CYP2E1: Life Technologies and Expression Analysis (LTEA) Assay for CYP2E1 using HepaRG (AID 2283485)
Summary of the method: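 CYP2E1 transcript was measured by TaqMan qRT-PCR in human HepaRG cultures after 48 h chemical exposure (top 100 uM, half-log steps, 0.5% DMSO vehicle). Housekeeping-gene normalization; gain or loss fitted relative to DMSO baseline.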

CYP4A11 (gene 1579) = experiment: LTEA_HepaRG_CYP4A11: Life Technologies and Expression Analysis (LTEA) Assay for CYP4A11 using HepaRG (AID 2283486)
Summary of the method: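 Differentiated HepaRG cells, serum-free induction medium, exposed 48 h in duplicate to 8-point half-log series from 100 uM in 0.5% DMSO. CYP4A11 mRNA measured by qRT-PCR, normalized to ACTB, GAPDH, POLR2A; bidirectional fit versus DMSO.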

[5] = read-out: Cytochrome P450 3A4 (Homo sapiens) (UniProt P08684); experiment: LTEA_HepaRG_CYP3A4: Life Technologies and Expression Analysis (LTEA) Assay for CYP3A4 using HepaRG (AID 2283487)
Summary of the method: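 Differentiated HepaRG cells in serum-free induction medium exposed in duplicate for 48 h to 8 half-log concentrations up to 100 uM in 0.5% DMSO. CYP3A4 mRNA measured by qRT-PCR normalized to ACTB, GAPDH and POLR2A; bidirectional fit versus DMSO.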

[6] = read-out: DNA damage-inducible transcript 3 (DDIT3), DDIT3 (gene 1649); experiment: LTEA_HepaRG_DDIT3: Life Technologies and Expression Analysis (LTEA) Assay for DNA damage-inducible transcript 3 (DDIT3) using HepaRG (AID 2283488)
Summary of the method: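 qRT-PCR readout (Fluidigm TaqMan), housekeeping-normalized to ACTB, GAPDH, POLR2A. HepaRG cells, 48 h exposure, 8-point half-log series from 100 uM in 0.5% DMSO, duplicates. Gain or loss of signal fitted against DMSO baseline.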

[7] = read-out: Pro-epidermal growth factor (Homo sapiens) (UniProt P01133); experiment: LTEA_HepaRG_EGF: Life Technologies and Expression Analysis (LTEA) Assay for Epidermal growth factor (EGF) using HepaRG (AID 2283489)
Summary of the method: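 Differentiated human HepaRG cells, plated 48 h then switched to serum-free induction medium, were exposed for 48 h to test chemicals (8-point half-log series, top 100 uM, 0.5% DMSO). EGF mRNA was quantified by qRT-PCR, normalized to ACTB, GAPDH, POLR2A.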

[8] = read-out: Early growth response protein 1 (EGR1) transcription factor, EGR1 (gene 1958); experiment: LTEA_HepaRG_EGR1: Life Technologies and Expression Analysis (LTEA) Assay for Early growth response protein 1 (EGR1) transcription factor using HepaRG (AID 2283490)
Summary of the method: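 HepaRG, 48 h exposure, 8-pt half-log series from 100 uM, 0.5% DMSO vehicle; EGR1 transcript by TaqMan qRT-PCR (Fluidigm array), housekeeping-normalized; bidirectional fit relative to DMSO baseline.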

[9] = read-out: Ezrin (EZR), EZR (gene 7430); experiment: LTEA_HepaRG_EZR: Life Technologies and Expression Analysis (LTEA) Assay for Ezrin (EZR) using HepaRG (AID 2283491)
Summary of the method: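 Differentiated human HepaRG cells, 48 h after plating, were exposed in serum-free induction medium for 48 hours to eight half-log concentrations up to 100 uM in 0.5% DMSO. EZR mRNA was measured by TaqMan qRT-PCR, normalized to ACTB, GAPDH and POLR2A, and fitted bidirectionally against DMSO.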

[10] = read-out: Cytochrome P450 3A7 (Homo sapiens) (UniProt P24462); experiment: LTEA_HepaRG_CYP3A7: Life Technologies and Expression Analysis (LTEA) Assay for CYP3A7 using HepaRG (AID 2283492)
Summary of the method: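 HepaRG cells plated 48 h, then dosed in serum-free induction medium for 48 h at 8 concentrations (top 100 uM, half-log steps, 0.5% DMSO). CYP3A7 mRNA by qRT-PCR, normalised to ACTB/GAPDH/POLR2A; bidirectional fit versus DMSO.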

CYP3A5 (gene 1577) = experiment: LTEA_HepaRG_CYP3A5: Life Technologies and Expression Analysis (LTEA) Assay for CYP3A5 using HepaRG (AID 2283493)
Summary of the method: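 qRT-PCR read-out: CYP3A5 transcript in HepaRG lysates, housekeeping-normalized (ACTB/GAPDH/POLR2A), fitted bidirectionally against 0.5% DMSO baseline. Exposure 48 h, eight half-log concentrations up to 100 uM, duplicates.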

[11] = read-out: Fatty Acid-Binding Protein 1 (FABP1), FABP1 (gene 2168); experiment: LTEA_HepaRG_FABP1: Life Technologies and Expression Analysis (LTEA) Assay for Fatty Acid-Binding Protein 1 (FABP1) using HepaRG (AID 2283494)
Summary of the method: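 qRT-PCR readout of FABP1 transcript (normalized to three housekeeping genes) after 48 h chemical exposure of HepaRG cells; eight concentrations, half-log steps, max 100 uM, 0.5% DMSO vehicle; gain or loss fitted relative to DMSO baseline.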

[12] = read-out: Cytochrome P450 7A1 (Homo sapiens) (UniProt P22680); experiment: LTEA_HepaRG_CYP7A1: Life Technologies and Expression Analysis (LTEA) Assay for Cytochrome P450 7A1 (CYP7A1) using HepaRG (AID 2283496)
Summary of the method: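 Using 0.5% DMSO as vehicle and baseline, chemicals were tested in duplicate over an 8-point range from 100 uM on HepaRG cells for 48 h; qRT-PCR signals were normalised to ACTB, GAPDH and POLR2A.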

[13] = read-out: Cytochrome P450 4A22 (Homo sapiens) (UniProt Q5TCH4); experiment: LTEA_HepaRG_CYP4A22: Life Technologies and Expression Analysis (LTEA) Assay for Cytochrome P450 4A22 (CYP4A22) using HepaRG (AID 2283495)
Summary of the method: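 qRT-PCR of CYP4A22 mRNA (Fluidigm TaqMan, normalized to three housekeeping genes) after 48 h chemical exposure of HepaRG cells; 8-point half-log series, top 100 uM, 0.5% DMSO vehicle. Bidirectional curve fitting vs DMSO baseline.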

[14] = read-out: cysteine-aspartic acid protease (CASP8), CASP8 (gene 841); experiment: LTEA_HepaRG_CASP8: Life Technologies and Expression Analysis (LTEA) Assay for cysteine-aspartic acid protease (CASP8) using HepaRG (AID 2283480)
Summary of the method: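 qRT-PCR readout of CASP8 mRNA, normalized to three housekeeping genes, after 48 h chemical exposure of HepaRG cells; 8-point half-log series, top 100 uM, 0.5% DMSO vehicle. Bidirectional curve fitting against DMSO baseline.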

Measured: AC50

Chain of Cytochrome P450 3A7 (Homo sapiens) (P24462 whole entry, looked up): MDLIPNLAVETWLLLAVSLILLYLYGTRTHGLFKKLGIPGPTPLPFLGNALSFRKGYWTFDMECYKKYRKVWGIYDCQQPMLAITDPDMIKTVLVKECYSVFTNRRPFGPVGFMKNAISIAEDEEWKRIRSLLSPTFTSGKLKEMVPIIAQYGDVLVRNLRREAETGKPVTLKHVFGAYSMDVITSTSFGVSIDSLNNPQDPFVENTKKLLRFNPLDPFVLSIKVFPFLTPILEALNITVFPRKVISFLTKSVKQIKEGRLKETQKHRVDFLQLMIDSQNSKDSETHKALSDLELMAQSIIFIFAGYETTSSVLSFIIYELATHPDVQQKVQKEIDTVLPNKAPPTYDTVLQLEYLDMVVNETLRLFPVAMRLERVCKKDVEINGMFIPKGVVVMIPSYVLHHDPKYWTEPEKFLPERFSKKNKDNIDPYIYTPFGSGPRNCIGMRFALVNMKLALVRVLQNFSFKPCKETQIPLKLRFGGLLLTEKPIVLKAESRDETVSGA
Chain of Cytochrome P450 2C19 (Homo sapiens) (P33261 whole entry, looked up): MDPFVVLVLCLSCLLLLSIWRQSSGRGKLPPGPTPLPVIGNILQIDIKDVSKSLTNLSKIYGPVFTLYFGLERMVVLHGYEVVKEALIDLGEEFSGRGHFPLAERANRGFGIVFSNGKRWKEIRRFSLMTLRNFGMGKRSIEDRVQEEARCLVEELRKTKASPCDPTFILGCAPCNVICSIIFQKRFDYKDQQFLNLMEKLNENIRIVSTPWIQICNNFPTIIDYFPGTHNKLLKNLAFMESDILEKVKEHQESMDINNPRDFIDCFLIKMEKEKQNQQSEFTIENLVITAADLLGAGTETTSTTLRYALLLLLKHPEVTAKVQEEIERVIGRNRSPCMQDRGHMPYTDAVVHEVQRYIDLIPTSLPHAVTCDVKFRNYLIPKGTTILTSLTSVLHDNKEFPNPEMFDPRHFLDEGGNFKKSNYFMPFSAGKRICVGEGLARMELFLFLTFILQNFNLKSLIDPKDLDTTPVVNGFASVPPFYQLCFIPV
Chain of Cytochrome P450 3A4 (Homo sapiens) (P08684 whole entry, looked up): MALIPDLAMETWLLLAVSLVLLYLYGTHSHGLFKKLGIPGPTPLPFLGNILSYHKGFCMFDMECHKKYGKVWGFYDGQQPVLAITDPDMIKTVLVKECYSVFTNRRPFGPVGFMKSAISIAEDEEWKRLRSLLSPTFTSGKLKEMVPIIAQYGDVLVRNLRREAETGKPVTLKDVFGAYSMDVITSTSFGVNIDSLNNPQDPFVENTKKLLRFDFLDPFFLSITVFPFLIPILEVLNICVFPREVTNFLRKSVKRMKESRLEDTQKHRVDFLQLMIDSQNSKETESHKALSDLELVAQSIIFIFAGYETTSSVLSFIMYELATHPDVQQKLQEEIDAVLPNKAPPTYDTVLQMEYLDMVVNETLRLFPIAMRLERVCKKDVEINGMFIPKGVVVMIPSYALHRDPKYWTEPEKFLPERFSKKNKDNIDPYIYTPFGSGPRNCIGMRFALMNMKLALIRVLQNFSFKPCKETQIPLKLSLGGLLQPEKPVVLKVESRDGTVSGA

C1N2CN3CN1CN(C2)C3
active: [2] 68.7 µM
not listed: [13] | [14]
inactive: all other assays above

CC(C)(O)c1coc(S(=O)(=O)NC(=O)Nc2c3c(cc4c2CCC4)CCC3)c1
active: [2] 50 µM | [3] 2.62 µM | CYP2E1 (gene 1571) 36.8 µM | [10] 10.5 µM | [12] 18.3 µM
not listed: [4] | [5] | [14]
inactive: all other assays above

C1=CCCC=CCCC=CCC1
not listed: [1]
inactive: all other assays above

CCOCCOCCOCCO
not listed: [13] | [14]
inactive: all other assays above

CC(C)=CCC/C(C)=C/CO
inactive: Caspase-3 (Homo sapiens) | [14] | [6] | [7] | [8] | [9] | [11]

CCCCCCCCO
not listed: [13] | [14]
inactive: all other assays above

CCNc1ccccc1
active: [2] 16.5 µM | [3] 28.3 µM
not listed: [13] | [14]
inactive: all other assays above

O=c1[nH]c2ccc(S(=O)CCN3CCC(Cc4ccc(F)cc4)CC3)cc2o1 (stereo unspecified)
inactive: Caspase-3 (Homo sapiens) | [1] | [2] | [9] | CYP3A5 (gene 1577)
active: [3] 82.3 µM | CYP2C8 (gene 1558) 78.5 µM | CYP2C9 (gene 1559) 71.1 µM | CYP2E1 (gene 1571) 50 µM | CYP4A11 (gene 1579) 82.6 µM | [5] 12.5 µM | [6] 50 µM | [7] 30.7 µM | [8] 50 µM | [10] 90.1 µM | [11] 80.3 µM | [12] 72.5 µM

COCCOCCOCCOC
not listed: [13] | [14]
inactive: all other assays above

Cc1ccc(S(=O)(=O)O)cc1C
not listed: [13] | [14]
inactive: all other assays above

O=C(O)c1cc(N=Nc2ccc(S(=O)(=O)Nc3ccccn3)cc2)ccc1O
active: [2] 75.7 µM
not listed: [5] | [13] | [14]
inactive: all other assays above

COc1ccc(/C=C/S(=O)(=O)NC(=O)c2ccc(C)cc2Cl)cc1
active: [3] 89.8 µM | CYP2E1 (gene 1571) 69.6 µM | [10] 20.1 µM
not listed: [13] | [14]
inactive: all other assays above

Cn1c(=O)c2c(ncn2C)n(C)c1=O
active: [3] 50 µM
not listed: [13] | [14]
inactive: all other assays above
